In the library only some 11% were active in any assay of this set; here they are far more common.
ALDH1A1 block = ALDH1A1 (human) enzyme inhibition; P00352; Potency, µM (top dose mostly 75.3 µM), for inactives: at the top dose activity, negative = inhibition, actives largely listed as inhibitors; 220,000 tested, 7.3% active; Purified ALDH1A1, NADH fluorescence, propionaldehyde substrate;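 note: potency is the fitted concentration of half-maximal effect; plate controls were no enzyme wells and a reference inhibitor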
Target sequence (P00352 whole entry, looked up): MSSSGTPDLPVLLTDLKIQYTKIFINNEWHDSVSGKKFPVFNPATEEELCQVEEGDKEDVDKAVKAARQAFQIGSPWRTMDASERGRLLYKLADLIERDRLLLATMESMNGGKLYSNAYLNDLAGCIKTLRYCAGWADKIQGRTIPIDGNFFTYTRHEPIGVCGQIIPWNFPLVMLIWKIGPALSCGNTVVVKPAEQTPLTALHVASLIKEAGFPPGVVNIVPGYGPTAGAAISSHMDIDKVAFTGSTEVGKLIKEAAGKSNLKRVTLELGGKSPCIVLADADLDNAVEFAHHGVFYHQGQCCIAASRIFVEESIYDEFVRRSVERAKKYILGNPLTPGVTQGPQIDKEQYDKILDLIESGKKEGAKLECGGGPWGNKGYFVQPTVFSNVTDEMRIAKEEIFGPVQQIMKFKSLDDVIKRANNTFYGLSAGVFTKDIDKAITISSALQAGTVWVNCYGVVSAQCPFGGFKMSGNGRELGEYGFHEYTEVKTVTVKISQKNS
IMPase Li cell = IMPase inhibition in cells with lithium potentiation | CHO-M1 cells, IP1 TR-FRET (IP-One), carbachol + lithium | AID 1457 | Potency, µM (top dose mostly 59.4 µM), for inactives: at the highest dose activity, negative = IMPase inhibition, hits mostly inhibitors | 210,000 tested, 0.35% active; active = well fitted inhibition curve with a large enough effect; inconclusive = small, poorly fitted or top-dose-only effect; inactive = no such curve, though single readings can be large or run the other way;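 note: IP1 builds up when IMPase is blocked and the TR-FRET signal falls; potency is the fitted concentration of half-maximal effect; plate controls were basal vehicle for no effect and high inhibitor control for full effect; nearly all actives have a fitted effect of over 50% in size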
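Readout is a homogeneous TR-FRET IP1 immunoassay (Ex 320, Em 665 and 620), where raised cytosolic IP1 lowers signal. Cells were CHO-M1 treated 30 min at 37C with test compounds plus a little lithium; AC50 values came from Hill-equation fitting.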
PNC assembly inh = inhibitors of perinucleolar compartment assembly. PC3M PTB-GFP, PNC prevalence imaging, 16 h; active compounds read low. activity change (PNC), negative = inhibition, % at 10 µM. 140,000 tested, 3.1% active. AID 2417;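 active = readout at or below -70, meaning at least 70% loss of cells showing the perinucleolar compartment, a nuclear body marking cancer cells; inconclusive = readout between -30 and a set limit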;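 note: plate controls were DMSO wells for no effect and camptothecin positive control wells for full effect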
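Compounds are pinned in duplicate onto adhered PC3M cells stably expressing GFP-tagged PTB and incubated 16 h at 37 C. Cells are then fixed, nuclei stained with Hoechst, and PNC-positive cells counted.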
IMPase cell inh = membrane-permeable compound that blocks inositol monophosphatase | P97697 | CHO-M1 cells, IP1 accumulation, HTRF TR-FRET ratio | inhibition (IP1 accumulation), % at 46.1 µM | 120,000 tested, under 10 active; active = well fitted curve in the direction sought with a large enough effect in the signal ratio, not every such curve was filed as active; inconclusive = small, poorly fitted or top-dose-only effect, or a change in a side signal; inactive = no such curve, though single readings can be large or run the other way; the % refers to the signal ratio;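 note: cells stimulated with carbachol in lithium chloride buffer; plate controls were DMSO basal wells for no effect and reference inhibitor wells for full effect; higher means more IMPase inhibition seen as more IP1 and lower FRET ratio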
Target sequence (P97697 whole entry, looked up): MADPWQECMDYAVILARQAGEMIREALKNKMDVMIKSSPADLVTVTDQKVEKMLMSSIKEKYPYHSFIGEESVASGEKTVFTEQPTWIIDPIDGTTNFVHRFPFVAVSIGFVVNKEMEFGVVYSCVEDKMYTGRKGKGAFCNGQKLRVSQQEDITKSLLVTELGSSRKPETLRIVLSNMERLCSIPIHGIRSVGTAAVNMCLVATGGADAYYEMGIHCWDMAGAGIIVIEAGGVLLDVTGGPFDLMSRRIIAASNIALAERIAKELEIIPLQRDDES
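Carbachol-driven Gq signalling in CHO-M1 cells (2000/well) generates IP1. Compounds that block IMPase raise IP1 and so reduce the FRET signal from Eu-anti-IP1 and d2-IP1 after a 10 min room-temperature lysis.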
HPGD inh = blocks human HPGD enzyme activity; purified HPGD, NADH fluorescence kinetic, PGE2 substrate; Potency, µM, without a hit: at the highest dose activity change, negative = inhibition, usual class: inhibitors; 150,000 tested, 4.3% active; P15428; AID 894; note: potency is the fitted concentration of half-maximal effect
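NADH formation kinetics: reaction with 30 uM PGE2 and 1 mM NAD+ (final), 20 nM enzyme, Tris-HCl pH 8 with Tween 20, after 15 min compound preincubation at room temperature. Fluorescence change, last versus first of five reads.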
Active calls of the source: *; ? = inconclusive; . = no result shown; [ ] = dose if it differs, or a comment. Unless noted, calls come from the whole dose curve; as a rule, active = well fitted inhibition curve with a large enough effect (not every such curve was filed as active); inconclusive = small, poorly fitted or top-dose-only effect, or another doubt; inactive = no such curve, though single readings can be large or run the other way. Unless noted, % is set by controls: 0 for no effect and ±100 for the full control effect.

SMILES | ALDH1A1 block | IMPase Li cell | PNC assembly inh | IMPase cell inh | HPGD inh
Cc1ccc2[nH]c(-c3ccc(F)cc3F)cc(=O)c2c1 | ? | -12% | . | . | ?
COc1cc([C@@H]2c3cc4c(cc3[C@@H](OC3OC5COC(C)OC5C(O)C3O)[C@H]3COC(=O)[C@H]23)OCO4)cc(OC)c1O (some centres not stated) | -1% | 1% | . | . | .
O=C(O)CNC(=O)C1COc2ccccc2O1 (configuration not stated) | 5% | 22%[38.3 µM] | 16 | 4 | -4%
CC1(C)S[C@@H]2[C@H](NC(=O)[C@@H](N)c3ccccc3)C(=O)N2[C@H]1C(=O)O[C@H]1OC(=O)c2ccccc21 | 2.8µM* | 7% | . | 2[20.6 µM] | ?
CCC(CO)NC1=CC(=O)CCC1 (configuration not stated) | 10% | 0% | . | . | .
O=C(c1ccco1)N1CCC2(CCN(Cc3ccncc3)CC2)CC1 | ? | 11% | . | . | -8%
O=C(c1ccccc1)N1CCN(Cc2ccccc2)CC1 | ? | 10% | -100* | -3 | -15%
COc1ccc(CCNC(=O)c2ccc(CNS(=O)(=O)c3cccc(Cl)c3)cc2)cc1OC | 3.5µM* | 14% | ? | 3 | -12%
O=C1CN(C(=O)COc2ccc(F)cc2Br)c2ccccc2N1 | ? | 12% | . | . | .
COc1ccc(C(=O)N2CCCC2)cc1 | -14% | -8%[38.3 µM] | -29 | 15 | 6.3µM*
Cc1nc2ccc(NC(=O)c3cccc(S(=O)(=O)N4CC(C)OC(C)C4)c3)cc2s1 (configuration not stated) | -2% | 20%[38.3 µM] | 26 | -7 | -7%
Cc1nc(N2CCN(C)CC2)[nH]c(=O)c1Cc1cccc2ccccc12 | ? | 4%[38.3 µM] | -2 | 0 | -14%
Cc1ccccc1OCCCCn1c(-c2ccc(Cl)cc2)nc2ccccc2c1=O | . | . | . | -3 | .
COc1ccc(N2C(=O)CC(NCCNc3ccc([N+](=O)[O-])cn3)C2=O)cc1 (configuration not stated) | 1.8µM* | -4% | -100* | . | -16%
C/C=C1/C2C=C(C)CC1(N)c1ccc(=O)[nH]c1C2 (configuration not stated) | 3% | 11% | . | . | 1%
CC(C)(C)C(=O)NC(=S)Nc1sc2c(c1C#N)CCCCC2 | 22µM* | -14% | 18 | -8 | -22%
CCCCSc1nnc([C@H](C)NC(=O)OC(C)(C)C)o1 | 22µM* | 5%[38.3 µM] | ? | -2 | -30%
Cc1[nH]c(C)c(CN(C)C)c1CN(C)C | 9%[13.5 µM] | -12% | . | . | -6%
O=c1[nH]c(SCc2ccccc2Cl)nc2[nH]ncc12 | 4% | 10% | . | . | .
CC(=O)[C@@H]1[C@H]2[C@H](C(=O)[C@H]3OC[C@@H]2O3)[C@H]2C=Cc3ccccc3N21 | 25µM* | 352% | . | ? | -25%
O=C(CSCC(=O)NC1CCCC1)Nc1ccccc1 | 6% | -13% | -20 | . | ?
O=C1c2ccccc2C(=O)c2c(Nc3cc4c5c(ccc6c7ccc8c9c(cc(Nc%10cccc%11c%10C(=O)c%10ccccc%10C%11=O)c(c3c56)c97)-c3ccccc3C8=O)C(=O)c3ccccc3-4)cccc21 | -12%[13.5 µM] | 2% | . | . | -4%
CCOc1ccccc1C(=O)Nc1cc2c(cc1N1CCCCC1)n(C)c(=O)n2C | . | . | . | 20 | .
Cc1nc(=O)c(-c2ccccc2)c(C)n1-c1cccc(C(=O)O)c1 | -6% | . | -101* | 3 | .
Cc1nc(SCC(O)CCl)c([N+](=O)[O-])[nH]1 (configuration not stated) | 14µM* | 4% | 32 | 16 | -5%
SMILES | ALDH1A1 block | IMPase Li cell | PNC assembly inh | IMPase cell inh | HPGD inh
Cc1ccc(NC(=O)c2nn(C34CC5CC(CC(C5)C3)C4)cc2[N+](=O)[O-])cc1 | 0.028µM* | 19%[38.3 µM] | -5 | 12 | -21%
CCOC(=O)c1c(C)[nH]c(C2=NNC(=Nc3cccc(Cl)c3)SC2)c1C | ? | -6% | -9 | . | -12%
CC1CCN(c2c(NCc3ccc(C(=O)NCCc4ccc(Cl)cc4)cc3)c(=O)c2=O)CC1 | 6% | -2% | 2 | . | ?
NS(=O)(=O)c1cc(C(=O)O)c(O)c2ccccc12 | -15%[13.5 µM] | -4% | . | . | -26%
Cc1cc(=O)c(C(=O)O)cn1Nc1ccc(Cl)cc1 | -3% | 5%[38.3 µM] | ? | -1 | -10%
CCC(C)(C)NC(=O)Cc1ccc(C)cc1 | -6% | -4%[38.3 µM] | 4 | -10 | 14µM*
O=C(NCc1ccccn1)c1cn(-c2ccccc2)nc1-c1ccc(Cl)cc1 | ? | 3% | -10 | 3 | -7%
COc1cccc(NC(=O)NC2(C(F)(F)F)Oc3ccccc3O2)c1 | 35µM* | 11% | ? | -2 | -27%
COc1cccc(N=CC2=C(O)CC(C)(C)CC2=O)c1 | 8.9µM* | 10% | -113* | . | -19%
CCN1CCN(C(=O)c2sc3nc(C)nc(N4CCC(C)CC4)c3c2C)CC1 | -9% | 29%[38.3 µM] | -88* | -5 | -4%
CC(C)N(C(=O)C[n+]1ccsc1N)c1ccccc1 | -2% | 9% | . | . | .
CCS(=O)(=O)Nc1ccc(Cc2ccc(NS(=O)(=O)CC)cc2)cc1 | 2% | 10%[38.3 µM] | ? | 11 | 5.6µM*
O=C(Cn1cc(C(F)(F)F)cc(Cl)c1=O)Nc1cc(S(=O)(=O)N2CCOCC2)ccc1Cl | -2% | . | 26 | -1 | .
CNc1ccc(Cl)nn1 | -1% | -15% | . | . | .
CC(C)Oc1ccccc1C1CC(=O)Nc2cc3c(cc21)OCO3 (configuration not stated) | 0% | 7%[38.3 µM] | -81* | 2 | -5%
CCCn1c(C)nc2c(NCCCCN(C)C)nc(C)nc21 | 4% | -6% | . | . | -5%
CCOC(=O)c1nnn(-c2nonc2N)c1CNC(C)C | -2% | -21%[38.3 µM] | 13 | 2 | -13%
O=C(Nc1nc2c(s1)CCCC2)Oc1ccccc1 | -13% | 12%[38.3 µM] | 3 | -8 | -13%
CC(C)c1ccc(OCC(=O)NC(=S)Nc2ccc3c4c(cccc24)CC3)cc1 | ? | 13µM* | 3 | ? | -13%
Cc1ccc(-n2c3nc(=O)[nH]c(=O)c-3cc3cc([N+](=O)[O-])ccc32)cc1C | 3% | 15% | -16 | 5 | 32µM*
Cn1c(=O)n(C)c2cc(/C=N/NC(=O)c3ccc(Cl)cc3Cl)ccc21 | ? | 8%[38.3 µM] | 64 | 5 | ?
C=CCN1C(=O)/C(=C2\SC(N3CCOCC3)=NC2=O)c2cc(Br)ccc21 | 3.5µM* | 23%[38.3 µM] | -28 | -3 | -15%
O=C(ON=C1CCN(c2ccc([N+](=O)[O-])cc2)CC1)c1ccccc1 | ? | 16%[38.3 µM] | 24 | 3 | -6%
O=C(CC12CCC(CC1)C2)NCc1ccc2c(c1)OCO2 | -10% | 12% | -1 | 4 | 16µM*
Cc1ccc(-c2nn(-c3ccccc3)cc2C2SCC(=O)N2Cc2ccccc2)o1 (configuration not stated) | 28µM* | 26%[38.3 µM] | -27 | 5 | ?
COc1ccccc1CCn1c(=O)cnc2cncnc21 | 1.4µM* | 1% | . | . | .
C=CCCCCCCCCCCC/C=C/C(O)COC(C)=O (configuration not stated) | -5% | 16% | . | . | -28%
NC(=O)c1nn(-c2ccc(Oc3ccccc3)cc2)c(=O)cc1O | 2% | 3% | . | . | .

Source: PubChem BioAssay (National Center for Advancing Translational Sciences (NCATS))
